# From PubChem BioAssay
# POLH inh = DNA polymerase eta (human) inhibition. Potency, µM (highest dose often 114 µM), for the others: at the top dose activity change, negative = inhibition, actives largely listed as inhibitors. Q9Y253. actives 1.2% (n = 390,000). recombinant Pol eta, fluorescent DNA replication assay; note: potency is the fitted concentration of half-maximal effect; % is set by controls: 0 for no effect and ±100 for the full control effect
#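 Pol eta (10 nM) was preincubated with compounds for 15 min at room temperature, after which fluorescent replication substrate (50 nM final) was added to start the reaction. Fluorescence was read kinetically at 0 and 10 min.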
# PI5P4Ka inh = inhibitors of human PI5P4K alpha | P48426 | PI5P4Kalpha enzyme, ADP-Glo luminescence, 60 min; stronger effect = lower value | max response, % | actives 1.2% (n = 330,000) | AID 652105; active = max response of -50% or lower; inconclusive = between -30% and -50%; inactive = -30% or higher; note: value at the top dose of about 77 µM; % is set by controls: 0 for no effect and ±100 for the full control effect
#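 Quantitative HTS of the MLSMR library against PI5P4Kalpha with substrate. ATP added last at 5 microM final; room temperature, 60 minutes. Remaining ATP depleted, ADP converted and read as luminescence.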
# POLK inh = blocks human DNA polymerase kappa activity; purified Pol kappa, fluorescent DNA synthesis assay, 10 min; Potency, µM (titrated, usually from 107 µM), without a hit: top-dose activity, negative = inhibition, usual class: inhibitors; actives 0.53% (n = 400,000); AID 588579; note: potency is the fitted concentration of half-maximal effect; % is set by controls: 0 for no effect and ±100 for the full control effect
#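 First, compounds were pin-transferred onto 10 nM Pol kappa. After 15 min at room temperature, substrate was added to 50 nM final. Fluorescence was then measured kinetically at 0 and 10 min.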
# Pol iota inh = DNA polymerase iota (human) inhibition; Q9UNA4; Pol iota fluorescent replication assay, 10 min; Potency, µM (doses to about 115 µM), for the others: at the top dose activity, negative = inhibition, most hits filed as inhibitors; actives 1% (n = 390,000); AID 588590; note: potency is the fitted concentration of half-maximal effect
#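 Fluorescent replication assay read twice, at 0 min and 10 min after adding 50 nM (final) substrate. Enzyme (10 nM) and compounds were first incubated 15 min at room temperature; enzyme-free buffer wells were negative controls.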
# ALOX12 inh = inhibitors of human 12S-lipoxygenase ALOX12 | purified 12hLO, xylenol orange hydroperoxide absorbance | Potency, µM (doses to about 108 µM), inactives show top-dose activity change, negative = inhibition, hits mostly inhibitors | actives 1.1% (n = 580,000) | AID 1671190; note: potency is the fitted concentration of half-maximal effect; % is set by controls: 0 for no effect and ±100 for the full control effect
# Target sequence (P18054 whole entry, looked up): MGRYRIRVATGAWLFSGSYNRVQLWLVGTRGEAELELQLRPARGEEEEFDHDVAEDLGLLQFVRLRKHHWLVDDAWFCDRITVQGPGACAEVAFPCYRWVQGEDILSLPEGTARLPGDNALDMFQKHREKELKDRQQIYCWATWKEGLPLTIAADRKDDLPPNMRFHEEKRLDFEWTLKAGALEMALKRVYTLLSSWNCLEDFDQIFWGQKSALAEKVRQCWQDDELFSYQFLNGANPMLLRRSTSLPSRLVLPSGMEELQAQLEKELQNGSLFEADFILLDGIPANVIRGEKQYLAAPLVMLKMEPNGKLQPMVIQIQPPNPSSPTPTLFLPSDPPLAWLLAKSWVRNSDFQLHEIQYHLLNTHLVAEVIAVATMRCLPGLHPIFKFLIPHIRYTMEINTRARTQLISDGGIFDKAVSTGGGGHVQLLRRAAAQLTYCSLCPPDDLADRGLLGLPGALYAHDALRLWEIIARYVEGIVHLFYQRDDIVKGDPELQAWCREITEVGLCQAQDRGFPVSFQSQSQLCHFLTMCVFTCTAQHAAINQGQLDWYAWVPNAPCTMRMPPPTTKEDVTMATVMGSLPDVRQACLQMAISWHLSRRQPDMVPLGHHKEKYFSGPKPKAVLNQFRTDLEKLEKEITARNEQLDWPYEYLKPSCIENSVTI
#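 Purified human 12hLO (150 nM final) in 25 mM Hepes, 0.01% Triton X-100, pH 7.0 was preincubated 15 min at room temperature with compound. Then 40 uM arachidonic acid was added, 30 min. Hydroperoxide was read by Fe-XO absorbance ratio 573/405 nm.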
# Pol beta inh = inhibitors of human DNA polymerase beta. Pol beta primer extension/strand displacement, fluorescence kinetic. Potency, µM (series often up to 114 µM), inactives show top-dose activity change, negative = inhibition, usual class: inhibitors. actives 1.3% (n = 340,000); note: potency is the fitted concentration of half-maximal effect; % is set by controls: 0 for no effect and ±100 for the full control effect
#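 Enzyme-only controls used 10 nM Pol beta; buffer lacking enzyme served as negative control. Compound preincubated 15 min, then 50 nM substrate added; 0 and 10 min reads at room temperature.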
# An asterisk follows results filed as active; i = inactive; u = inconclusive; x = no result shown; ! = not confirmed by another sample; [ ] = another dose, or the depositor's remark. Hits are enriched below; roughly 2.9% of the tested compounds scored in any of these assays. Unless noted, calls come from the whole dose curve; as a rule, active = well fitted inhibition curve with a large enough effect; inconclusive = small, poorly fitted or top-dose-only effect, or another doubt; inactive = no such curve, though single readings can be large or run the other way.
SMILES,POLH inh,PI5P4Ka inh,POLK inh,Pol iota inh,ALOX12 inh,Pol beta inh
Cc1nc(N2CCC(N[C@H]3Cc4ccccc4[C@@H]3N)CC2)c2ccsc2n1,x,x,x,x,22.4%,x
CCOc1ccc(OCCC(=O)NNC(=O)c2nn(C)c(=O)c3ccccc23)cc1,u,-22.3,-32.4%,u,x,35.5µM*
O=S(=O)(c1ccc(NC(=S)NC23CC4CC(CC(C4)C2)C3)cc1)N1CCCCC1,-19.1%,-0.9,x,x,44.7µM*,x
N[C@@H](Cc1cc(CP(=O)(O)O)cc(-c2ccccc2Cl)c1)C(=O)O,x,x,21.2µM*,x,270.1%,x
CCOc1ccc(S(=O)(=O)N2CCN(Cc3ncc(-c4ccc(F)cc4)o3)CC2)cc1,x,x,x,x,-10.3%,x
CSc1oc(-c2ccco2)nc1S(=O)(=O)c1ccccc1,3.5%,-17.0,-33.7%,u,35.5µM*,-9.1%
CC(/C=C/c1ccco1)=N\NC(=O)c1cccnc1,u,x,u,39.8µM*,16.8%,u
NS(=O)(=O)c1ccc(CCNC(=O)Cn2c(=O)c3cccn3c3ccc(F)cc32)cc1,6.1%,x,-13.4%,-8.2%,-9.3%,44.7µM*
CC(C)(C)c1cc(N)c(O)c(Cl)c1,x,x,x,x,17.8µM*,x
Cc1cnc(C(=O)N2CCOCC(CO)C2)cn1 (configuration not stated),x,x,x,x,50.1µM*,x
NC(=O)c1c(N)sc2c1CCCC2,-9.9%,-7.5,-19.8%,100.4%,-9.1%,12.9%
O=C(O)c1cc(-c2ccccn2)nc2ccc(Cl)cc12,x,x,x,x,-9.3%,x
O=C(O)CCN1C(=O)/C(=C/c2ccc(-c3nc4ccccc4s3)o2)SC1=S,3.16µM*,-26.2,u,u,39.8µM*,25.1µM*
Cc1cc(C(=O)N/N=C/c2ccc(O)c(O)c2O)c(C)n1-c1ccccc1,-26.4%,-62.0*,-17.9%,-17.9%,u,u
CC(C)=CC(=O)Nc1sccc1C#N,x,x,x,x,-46.4%,x
CN(C)CCNC(=O)C(=O)Nc1cc2c3c(c1)CCC(=O)N3CCC2,-21.4%,0.0,-14.9%,-1.3%,12.3%,25.6%
c1ccc(-c2csc(Nc3ccc4c(c3)OCO4)n2)cc1,x,1.9,x,x,3.55µM*!,x
Cc1cc(O)c(C=O)c(O)c1C(=O)O,x,x,-13.7%[60.1 µM],x,x,x
CCN1/C(=C/C=C/C=C/c2sc3ccccc3[n+]2CC)Sc2ccccc21,x,x,31.6µM*,17.8µM*,x,15.8µM*
Cc1ccc(/C=C2\SC(=S)N(Cc3ccccc3)C2=O)o1,-0.7%,x,-12.0%,-8.6%,44.7µM*,0.2%
O=C(Nc1cc(=O)[nH]c2nc(C(F)(F)F)nn12)c1ccccc1F,x,x,x,x,-17.6%,x
S=C(NCCSc1ccc(Cl)cc1)NCCc1ccccc1,x,x,x,x,39.8µM*,x
[N-]=C=C1C(=O)NC(=O)C([n+]2ccc(-c3ccncc3)cc2)C1c1ccccc1C(F)(F)F (configuration not stated),-24.6%,-10.5,-12.5%,15.8µM*,u,-1.1%
Cc1cc2oc(=O)cc(CN3CCCCC3C)c2cc1Cl (configuration not stated),-11.1%,4.1,3.5%,-12.0%,17.8µM*,6.5%
Clc1ccccc1-c1ncc2ccccn12,-13.3%,-6.6,-7.4%,108.2%,22.4µM*,-23.1%
SMILES,POLH inh,PI5P4Ka inh,POLK inh,Pol iota inh,ALOX12 inh,Pol beta inh
COc1cc(N=Nc2ccc(C)cc2S(N)(=O)=O)c(C)cc1N,-13.2%,7.1,-19.7%,-1.8%,u,x
O=S(=O)(c1ccc(-c2csc(Nc3cccc4ccccc34)n2)cc1)N1CCCCC1,x,x,x,x,15.8µM*,x
COC(=O)CSc1n[nH]c(=S)s1,-4.2%,-21.0,5.7%,22.0%,u,3.1%
N#CC1=C(S)N(c2ccccc2)C(c2cccs2)NC1=O (configuration not stated),-10.9%,x,-2.1%,u,u,-2.0%
O=C(Nc1cccc(Cl)c1)c1ccc(=O)[nH]n1,-30.0%,3.7,-4.5%,17.8µM*,42.4%,4.2%
COc1ccc2oc(/C=C/N(C)C)c(C(=O)c3ccc(Cl)cc3)c2c1,-7.7%,x,-14.9%,-2.2%,7.08µM*,13.2%
S=C(NN=C(c1ccccc1)c1ccccn1)N(Cc1ccccn1)Cc1ccccn1,-11.2%,u,-11.1%,8.9%,44.7µM*,x
O=C(COc1ccc(/C=N/NS(=O)(=O)c2ccccc2)cc1)Nc1ccccc1,-14.2%,-9.6,-3.8%,3.7%,-6.0%,18.8%
Cc1ccccc1NC(=O)CSc1nc(N2CCCC2)c2c(c1C#N)CCCC2,x,x,x,x,125.7%,x
CCOc1c(O)ccc(/C=C2\SC(=S)NC2=O)c1[N+](=O)[O-],25.1µM*,-101.1*,u,12.6µM*,u,20µM*
CC(OC(=O)/C=C/c1cccc2cccnc12)C(=O)Nc1ccccc1 (configuration not stated),x,x,x,x,1.5%,x
COc1ccc(N=C2SCC(=O)N2C)cc1,-5.1%,0.0,x,x,-0.1%,x
CC(=O)c1ccc(NC(=O)CSc2ccc3nnc(-c4ccccn4)n3n2)cc1,u,-16.6,-12.6%,-16.4%,i,50.1µM*
COc1ccc(/C=C2/SC(=S)N(CC(=O)O)C2=O)cc1OCc1ccc(Cl)cc1,u,-11.5,-3.8%,-1.1%,-6.9%,u
Cc1ccc2c(CC(=O)NCC34CC5CC(CC(C5)C3)C4)coc2c1,x,x,x,x,-4.6%,x
O=S(=O)(c1ccc(Cl)cc1)c1ccc(-c2ccc(S(=O)(=O)c3ccc(Cl)cc3)cc2)cc1,x,x,x,x,11.2µM*,x
